From PubChem BioAssay
Active and inactive are the calls of the source.

Columns and labels:
[1] = E. coli DRC41 culture turbidity changes, primary screen, E. coli filamentation inducer project, strain DRC41, OD650, 48 h (AID 1152);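 also: E. coli MC1000 strain DRC41 lacking acrAB efflux pump and sulA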; details: E. coli DRC41 (acrAB sulA), higher = more signal, called active from +8 up or from −8 down
[2] = small-molecule binders of probe aLefty1, primary screen, biochemical, small-molecule microarray, 635/667 nm fluorescence (AID 1153); details: higher = more signal;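 also: score merges spot fluorescence with signal-to-noise ratio from the scanned slide images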
[3] = PSAC antagonists in infected red cells, primary screen, cell-based, P. falciparum Indochina, OD700, 1 h (AID 1154); details: P. falciparum Indochina infected RBC osmotic lysis, higher = more signal, called active from +8 up or from −8 down
[4] = PSAC antagonists in infected red cells, primary screen, cell-based, P. falciparum Indochina, OD700, 2 h (AID 1155);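 also: lysis reports solute entry through the parasite surface anion channel PSAC; channel blockers reduce lysis of infected cells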; details: P. falciparum Indochina infected erythrocytes, osmotic lysis OD700; higher = more signal, called active from +8 up or from −8 down
[5] = osmotic lysis modulators in infected erythrocytes, primary screen, PSAC antagonist project, cell-based, P. falciparum Indochina, OD700, 3 h (AID 1156); details: higher = more signal, called active from +8 up or from −8 down
[6] = PSAC antagonists in infected red cells, primary screen, cell-based, P. falciparum Indochina, OD700, 18 h (AID 1157); details: P. falciparum Indochina infected erythrocytes, osmotic lysis OD700, 18 h; higher = more signal, called active from +8 up or from −8 down
[7] = modulators of S6 phosphorylation in cells, primary screen, cell-based, A549, cytoblot, luminescence, serum-stimulated (AID 1158); details: A549 phospho-S6 cytoblot, 5 h, higher = more signal;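 also: serum-stimulated A549 lung adenocarcinoma cells; signal is phosphorylated S6 detected by cytoblot immunostaining with HRP secondary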
[8] = target: NADPH oxidase 2 (Homo sapiens) (UniProt P04839); test: NOX2-dependent H2O2 signal modulators, primary screen, NOX inhibitor project, cell-based, HEK293-NOX2, PMA-stimulated, Amplex Red fluorescence (AID 1159); details: 45 min, higher = more signal, called active from +8 up or from −8 down; also: test concentration not given here
Chain of NADPH oxidase 2 (Homo sapiens) (P04839 whole entry, looked up): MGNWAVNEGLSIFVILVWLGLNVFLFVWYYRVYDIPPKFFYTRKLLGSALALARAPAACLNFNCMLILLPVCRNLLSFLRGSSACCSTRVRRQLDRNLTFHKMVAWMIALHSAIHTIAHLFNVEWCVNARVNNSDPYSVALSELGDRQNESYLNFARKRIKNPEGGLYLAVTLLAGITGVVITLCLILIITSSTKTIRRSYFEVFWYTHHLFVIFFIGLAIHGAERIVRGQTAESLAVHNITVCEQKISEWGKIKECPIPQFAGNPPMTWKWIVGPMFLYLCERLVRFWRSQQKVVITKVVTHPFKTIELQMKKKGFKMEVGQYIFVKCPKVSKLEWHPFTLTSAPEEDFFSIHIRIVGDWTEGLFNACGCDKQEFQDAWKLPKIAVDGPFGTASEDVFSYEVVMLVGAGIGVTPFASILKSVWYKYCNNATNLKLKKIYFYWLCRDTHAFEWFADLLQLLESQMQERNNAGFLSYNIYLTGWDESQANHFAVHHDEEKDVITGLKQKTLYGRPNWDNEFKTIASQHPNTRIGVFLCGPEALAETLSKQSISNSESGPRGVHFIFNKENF

[9] = target: NADPH oxidase 4 (Homo sapiens) (UniProt Q9NPH5); test: NOX4-dependent H2O2 signal modulators, primary screen, NOX inhibitor project, cell-based, HEK293-NOX4, tetracycline-induced, Amplex Red fluorescence (AID 1160); details: 45 min, higher = more signal, called active from +8 up or from −8 down
Chain of NADPH oxidase 4 (Homo sapiens) (Q9NPH5 whole entry, looked up): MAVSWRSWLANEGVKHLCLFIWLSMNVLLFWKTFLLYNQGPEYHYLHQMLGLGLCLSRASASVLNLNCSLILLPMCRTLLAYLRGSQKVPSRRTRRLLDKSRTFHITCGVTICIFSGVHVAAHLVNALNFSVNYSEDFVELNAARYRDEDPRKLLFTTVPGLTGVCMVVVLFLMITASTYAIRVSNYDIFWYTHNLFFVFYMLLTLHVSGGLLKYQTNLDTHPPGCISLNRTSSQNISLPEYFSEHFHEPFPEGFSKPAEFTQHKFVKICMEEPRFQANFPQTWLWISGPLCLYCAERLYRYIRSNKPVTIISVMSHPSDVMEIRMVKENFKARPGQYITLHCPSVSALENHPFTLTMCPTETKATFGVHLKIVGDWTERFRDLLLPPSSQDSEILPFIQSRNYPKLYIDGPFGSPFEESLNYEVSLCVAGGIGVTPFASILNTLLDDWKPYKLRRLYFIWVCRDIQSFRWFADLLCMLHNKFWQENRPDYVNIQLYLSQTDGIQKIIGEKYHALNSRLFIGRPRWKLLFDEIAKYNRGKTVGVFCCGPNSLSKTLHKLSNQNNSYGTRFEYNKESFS

[10] = target: NADPH oxidase 5 (Homo sapiens) (UniProt Q96PH1); test: NOX5-dependent H2O2 signal modulators, primary screen, NOX inhibitor project, cell-based, HEK293-NOX5, Amplex Red fluorescence (AID 1161); details: HEK293-NOX5, ionomycin, 45 min, higher = more signal
Chain of NADPH oxidase 5 (Homo sapiens) (Q96PH1 whole entry, looked up): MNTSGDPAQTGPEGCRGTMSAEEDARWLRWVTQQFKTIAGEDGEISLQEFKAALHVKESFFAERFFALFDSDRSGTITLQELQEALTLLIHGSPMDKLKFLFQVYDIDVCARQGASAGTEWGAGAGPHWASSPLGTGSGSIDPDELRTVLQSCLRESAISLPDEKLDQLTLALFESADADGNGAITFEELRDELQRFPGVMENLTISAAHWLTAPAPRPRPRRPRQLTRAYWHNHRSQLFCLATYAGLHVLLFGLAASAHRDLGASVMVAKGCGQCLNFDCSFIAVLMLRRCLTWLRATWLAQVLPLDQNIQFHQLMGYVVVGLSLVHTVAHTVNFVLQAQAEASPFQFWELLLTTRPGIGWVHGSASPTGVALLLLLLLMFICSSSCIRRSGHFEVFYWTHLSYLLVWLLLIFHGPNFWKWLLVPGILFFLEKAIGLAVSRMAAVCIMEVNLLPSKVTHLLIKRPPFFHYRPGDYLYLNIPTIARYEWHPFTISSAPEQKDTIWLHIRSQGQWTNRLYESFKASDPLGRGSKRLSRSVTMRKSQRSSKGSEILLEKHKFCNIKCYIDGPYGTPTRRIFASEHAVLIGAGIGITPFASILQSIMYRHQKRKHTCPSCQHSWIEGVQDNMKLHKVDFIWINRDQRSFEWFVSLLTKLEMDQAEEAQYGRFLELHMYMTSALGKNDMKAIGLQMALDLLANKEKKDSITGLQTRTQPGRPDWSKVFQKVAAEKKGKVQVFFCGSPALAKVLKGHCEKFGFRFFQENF

SMILES	z-score [1]	composite z-score [2]	z-score [3]	z-score [4]	z-score [5]	z-score [6]	z-score [7]	z-score [8]	z-score [9]	z-score [10]
O=C(CS)NCCCCCCNC(=O)[C@H]1C[C@H]2C(=O)N[C@@H](Cc3ccccc3)C(=O)N2[C@H]1c1ccc(O)cc1	-0.558 (inactive)	-0.54	8.58 (active)	1.21 (inactive)	-0.177 (inactive)	0.767 (inactive)	-0.0427	0.593 (inactive)	-0.0574 (inactive)	1.08
CC1=C[C@@]2(CO)C(=O)[C@]3(CO3)[C@@H]1[C@H]1[C@]2(C)C=C(CO)C(=O)[C@]12CO2	0.806 (inactive)	-0.148	0.0442 (inactive)	0.446 (inactive)	0.429 (inactive)	0.156 (inactive)	-0.0631	-0.35 (inactive)	-1.07 (inactive)	-1.14
[N-]=[N+]=NCc1ccccc1C[C@@]1(C(=O)N2CCOCC2)N=C(c2ccc(OCCCO)cc2)O[C@@H]1c1ccccc1	0.083 (inactive)	0.276	27 (active)	17.1 (active)	2.37 (inactive)	0.889 (inactive)	2.41	-4.45 (inactive)	-1.12 (inactive)	-2.14
COc1ccc([Si](C)(C)[C@@H]2[C@@H](CC(=O)N(CCO)Cc3ccccc3)O[C@]3(C(=O)N(c4ccccc4)c4ccccc43)[C@H]2C)cc1	1.3 (inactive)	0.201	9.05 (active)	1.2 (inactive)	-1.43 (inactive)	0.303 (inactive)	1.73	-0.0719 (inactive)	0.574 (inactive)	-1.55
CO[C@H]1O[C@H](CO)[C@@H](OC(=O)Nc2ccc3c(c2)OCO3)[C@H](OC(=O)c2cc3ccccc3[nH]2)[C@H]1OC(=O)c1cc2ccccc2[nH]1	0.599 (inactive)	-0.0162	1.48 (inactive)	-0.354 (inactive)	-0.739 (inactive)	-0.536 (inactive)	1.26	-3.78 (inactive)	-1.95 (inactive)	-3.47
CCOC(=O)c1ccc(NC(=O)O[C@H]2[C@H](OC(=O)Nc3ccc4c(c3)OCO4)[C@@H](OC(=O)Nc3ccc4c(c3)OCO4)[C@@H](OC)O[C@@H]2CO)cc1	0.113 (inactive)	0.325	10.4 (active)	1.31 (inactive)	0.843 (inactive)	0.593 (inactive)	0.0796	-3.35 (inactive)	-0.689 (inactive)	-1.77
COc1ccc(CCN2C(=O)[C@@]3(Cc4ccccc42)c2ccccc2C(=O)N(Cc2ccccc2OC)[C@H]3c2ccc(CO)cc2)cc1	2.06 (inactive)	0.595	1.96 (inactive)	-0.373 (inactive)	-0.217 (inactive)	-1.29 (inactive)	3.17	0.348 (inactive)	-0.797 (inactive)	0.327
C=CC[C@]1(C(=O)NCCN2CCOCC2)N=C(c2ccc(OCCCO)cc2)O[C@H]1c1ccccc1CN=[N+]=[N-]	1.33 (inactive)	-0.264	18.6 (active)	1.83 (inactive)	2.57 (inactive)	0.79 (inactive)	0.202	2.07 (inactive)	1.16 (inactive)	-0.426
O=C1C[C@@](C(=O)NCCN2CCOCC2)(c2ccc([N+](=O)[O-])cc2)[C@@H](c2ccc(CO)cc2I)N1C1CCCCC1	0.82 (inactive)	0.0688	15.3 (active)	1.59 (inactive)	2.94 (inactive)	-0.168 (inactive)	0.452	2.1 (inactive)	-1.09 (inactive)	-1.5
COC(=O)[C@@]1(Cc2ccc(F)cc2)[C@H]2c3cc(C(=O)N(C)C)n(CCc4ccc(O)c(OC)c4)c3C[C@H]2CN1C(=O)c1ccccc1	-1.22 (inactive)	1.63	-0.951 (inactive)	0.236 (inactive)	-0.722 (inactive)	0.667 (inactive)	-0.824	-0.0241 (inactive)	-0.627 (inactive)	-0.245
CCOc1cc(C(O)C2C=CC3C(=O)N(C)C(=O)C3N2Nc2ccccc2)ccc1O (stereo not given)	-0.353 (inactive)	0.0313	0.453 (inactive)	1.45 (inactive)	0.42 (inactive)	1.42 (inactive)	-1.01	-1.4 (inactive)	-1.94 (inactive)	-1.78
CC(C)(C)OC(=O)CC[C@]1(C(=O)NCc2ccccc2)N=C(c2ccc(OCCCO)cc2)O[C@H]1c1ccccc1CN=[N+]=[N-]	0.829 (inactive)	0.146	25.3 (active)	12.3 (active)	3.22 (inactive)	1.65 (inactive)	0.224	-0.174 (inactive)	-0.533 (inactive)	-1.47
COc1cccc(/C=C/C=O)c1	1.46 (inactive)	0.212	0.206 (inactive)	-0.11 (inactive)	-0.648 (inactive)	-0.0641 (inactive)	0.0159	-0.759 (inactive)	-0.228 (inactive)	0.985
COCCOC(=O)N1C(=O)[C@@]2(c3cc(C#CC4(O)CCCCCC4)ccc31)[C@H](c1ccc(O)cc1)N1[C@H](c3ccccc3)[C@H](c3ccccc3)OC(=O)[C@H]1[C@@H]2C(=O)NC[C@H](O)c1ccccc1	-0.686 (inactive)	0.405	1.14 (inactive)	0.487 (inactive)	-1.17 (inactive)	0.196 (inactive)	0.101	1.97 (inactive)	0.895 (inactive)	1.2
[N-]=[N+]=NCc1ccccc1C[C@@]1(C(=O)N2CCCCC2)N=C(c2ccc(OCCCO)cc2)O[C@@H]1c1ccccc1	-0.184 (inactive)	0.0323	25.2 (active)	14.3 (active)	2.13 (inactive)	2.51 (inactive)	0.893	-2.02 (inactive)	-0.495 (inactive)	-1.49
CCCCCCCCCCC(O)C1C=CC2C(=O)N(C)C(=O)C2N1NC(=O)OC(C)(C)C (stereo not given)	-3.07 (inactive)	-0.239	8.95 (active)	2.45 (inactive)	-1.28 (inactive)	1.81 (inactive)	-1.36	-0.67 (inactive)	-7.78 (inactive)	-3.78
C=C[C@@H](OC)[C@H](OC(=O)Nc1ccc(SC)cc1)c1ccc(O)c(F)c1	-1.51 (inactive)	0.44	24.7 (active)	7.57 (inactive)	2.98 (inactive)	1.31 (inactive)	-0.618	-2.6 (inactive)	-2.4 (inactive)	-1.26
CO[C@]12C=C(Br)[C@@H](C[C@@H]1c1cccc(C)c1)[C@@]1(CO1)C2=O	-0.009 (inactive)	-0.0035	-0.219 (inactive)	-0.119 (inactive)	0.442 (inactive)	-0.382 (inactive)	0.149	-0.356 (inactive)	0.539 (inactive)	-0.588
CC(C)C[C@@H]1NC(=O)[C@@H]2C[C@H](C(=O)NCCCCN(C)C)[C@H](c3cccc(OCCO)c3)N2C1=O	0.471 (inactive)	0.0945	4.21 (inactive)	0.239 (inactive)	0.931 (inactive)	0.128 (inactive)	0.422	1.46 (inactive)	1.13 (inactive)	0.903
OCCCC1=CC(c2ccc(CN3CCCC3)cc2)N(Cc2sc3ccccc3c2Cl)CC1 (stereo not given)	-1.6 (inactive)	0.527	7.15 (inactive)	1.29 (inactive)	0.314 (inactive)	1.19 (inactive)	-0.319	-5.42 (inactive)	-2.03 (inactive)	-2.27
COCCOC(=O)N1C(=O)[C@@]2(c3cc(C#CCC(C(=O)OC)C(=O)OC)ccc31)[C@H](C(=O)N1CCc3cc(OC)c(OC)cc3C1)[C@H]1C(=O)O[C@H](c3ccccc3)[C@H](c3ccccc3)N1[C@@H]2c1ccc(OCCO)cc1	-0.763 (inactive)	0.54	9.36 (active)	2.73 (inactive)	0.57 (inactive)	1.67 (inactive)	-0.37	1.98 (inactive)	1.19 (inactive)	1.42
CCOC(=O)C1=CC[C@@H](c2ccc(OCc3ccccc3)c(OC)c2)N(S(=O)(=O)c2ccc(C)cc2)[C@H]1c1ccc(SC)cc1	-1.21 (inactive)	0.524	0.658 (inactive)	0.9 (inactive)	0.692 (inactive)	0.387 (inactive)	-0.635	0.877 (inactive)	0.0161 (inactive)	-0.508
O=C(NCC(F)(F)F)[C@@H]1c2ccccc2C(=O)N(Cc2cc(F)cc(C(F)(F)F)c2)[C@H]1c1ccc(CO)cc1	0.319 (inactive)	0.0494	1.71 (inactive)	-0.0966 (inactive)	1.24 (inactive)	0.449 (inactive)	0.286	0.898 (inactive)	-1.68 (inactive)	-1.17
O=C1NC(=O)C2C1C=CC(C(O)CCc1ccccc1)N2Nc1ccc(Cl)cc1Cl (stereo not given)	-1.34 (inactive)	-0.0162	2.28 (inactive)	1.31 (inactive)	0.0675 (inactive)	1.05 (inactive)	-1.01	-0.22 (inactive)	-5.55 (inactive)	-0.709
